Gli-Sufu antag: Gli-Sufu pathway antagonists, primary screen, luciferase luminescence, Sufu-KO-LIGHT cells, uHTS | AID 588413, 2011 | Sufu-KO-LIGHT fibroblasts, Gli luciferase reporter luminescence | 0.74% of 340,000 active | inhibition, % at 5 µM;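 active means inhibition above about 55%, limit read from the data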
Mdm2 MdmX PPI: inhibitors of human Mdm2-MdmX association, primary screen, cell-based, luminescence, split luciferase, SaOS-2, uHTS; Protein Mdm4 (Homo sapiens) + E3 ubiquitin-protein ligase Mdm2 (Homo sapiens), …; SaOS-2 split-luciferase Mdm2/MdmX complementation; inhibition, % at 8 µM; 3% of 330,000 active;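 active means inhibition of at least 50% at 8 µM in the primary screen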
Target sequence (O15151 whole entry, looked up): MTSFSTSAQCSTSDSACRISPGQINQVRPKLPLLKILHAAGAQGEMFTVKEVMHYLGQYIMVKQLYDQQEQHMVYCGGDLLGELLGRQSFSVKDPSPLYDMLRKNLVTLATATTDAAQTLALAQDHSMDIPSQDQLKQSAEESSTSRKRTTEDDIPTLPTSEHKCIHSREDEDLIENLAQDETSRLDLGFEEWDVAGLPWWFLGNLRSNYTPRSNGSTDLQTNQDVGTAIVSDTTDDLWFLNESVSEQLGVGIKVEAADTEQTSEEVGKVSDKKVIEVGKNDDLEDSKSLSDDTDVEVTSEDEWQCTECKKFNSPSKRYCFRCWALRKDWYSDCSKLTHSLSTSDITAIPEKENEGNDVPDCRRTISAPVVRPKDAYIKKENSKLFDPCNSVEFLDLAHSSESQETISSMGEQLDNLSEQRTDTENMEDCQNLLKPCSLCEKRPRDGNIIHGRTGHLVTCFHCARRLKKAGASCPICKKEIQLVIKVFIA
Target sequence (Q00987 whole entry, looked up): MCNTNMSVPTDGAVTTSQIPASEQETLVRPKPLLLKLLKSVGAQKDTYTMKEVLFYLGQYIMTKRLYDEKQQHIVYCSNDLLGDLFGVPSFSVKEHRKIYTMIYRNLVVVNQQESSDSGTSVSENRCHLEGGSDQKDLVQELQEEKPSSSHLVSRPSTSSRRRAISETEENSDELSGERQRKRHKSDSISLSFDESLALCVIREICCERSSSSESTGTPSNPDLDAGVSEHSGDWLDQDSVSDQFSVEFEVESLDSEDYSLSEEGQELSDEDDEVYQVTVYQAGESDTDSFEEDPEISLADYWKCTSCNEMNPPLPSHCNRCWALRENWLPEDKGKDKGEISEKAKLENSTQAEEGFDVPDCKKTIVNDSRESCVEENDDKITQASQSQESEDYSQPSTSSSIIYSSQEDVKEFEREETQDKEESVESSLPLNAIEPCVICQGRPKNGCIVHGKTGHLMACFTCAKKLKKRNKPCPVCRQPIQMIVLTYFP
GRIN3A LBD mod: binders of NR3A ligand-binding domain, primary screen, biophysical, differential scanning fluorimetry, uHTS; Glutamate receptor ionotropic, NMDA 3A (GRIN3A) ligand-binding domain; NR3A LBD differential scanning fluorimetry, Tm shift; 0% = protein alone, 100% = glycine-bound protein; Tm shift relative to glycine control, % at 25 µM; 2.5% of 340,000 active; AID 1259313, 2017;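 active means melting temperature shift of at least 10% of the positive control shift, at one fixed dose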
Beta cell apopt: inhibitors of cytokine-induced beta cell apoptosis, primary screen, luminescence | protection from apoptosis, % (concentration not given with the values) | INS-1E cytokine-induced death, ATP luminescence, 48 h; percent of positive-control rescue, neutral wells zero | 0.8% of 300,000 active;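 active means Every replicate reaches about 75%, or at least half do and their mean reaches it too, limit read from the data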;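 further: higher means more ATP so stronger rescue from cytokine killing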
CSC inhib: cancer stem cell viability inhibitors, primary screen, luminescence. inhibition, % at 7.5 µM. 1.1% of 300,000 active. cancer stem cell-like cells viability; in the data active means inhibition above about 75%; tested in HMLE shEcad cells
MPTP block: mitochondrial permeability transition pore inhibitors, primary screen, biochemical, isolated mouse mitochondria, absorbance; inhibition, % at 10 µM; AID 602449, 2012; 1.4% of 360,000 active; Ca2+ swelling absorbance, 30 min;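 active means inhibition of 50% or more, scaled per plate between neutral and stimulator controls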
Mdm2 MdmX conf: Mdm2-MdmX complex disruptors, retested hits, confirmation, luminescence, single concentration. shares compounds with Mdm2 MdmX PPI. Mdm2-MdmX binding, luminescent assay. inhibition, % at 8 µM. 55% of 10,000 active. AID 489028, 2010; in the data active means inhibition above about 40%
Full FLuc ctr: full-length luciferase signal inhibition, confirmation, counter-screen for Mdm2/MdmX interaction inhibitor project, cell-based, single concentration, SaOS-2; 77% of 6,200 active; AID 504607, 2011; shares compounds with Mdm2 MdmX PPI; SaOS-2 full-length luciferase counterscreen, luminescence; inhibition, % at 8 µM;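 active means mean inhibition at 8 µM reaching about 37%, which flags the compound as non-specific, limit read from the data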;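 further: p53-null SaOS-2 cells with luciferase driven by a doxycycline-inducible promoter; compound on cells about two nights before reading with doxycycline added after day one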
Gli antag conf: Gli-SUFU pathway antagonists, confirmation, single concentration, luciferase luminescence, Sufu-KO-LIGHT cells | shares compounds with Gli-Sufu antag | Gli luciferase reporter | inhibition, % at 5 µM | 40% of 2,500 active;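 active means mean inhibition at 5 µM reaching about 45%, limit read from the data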
Gli cytotox: cytotoxicity in Sufu-KO-LIGHT cells, confirmation, cytotoxicity control for Gli-SUFU antagonist project, cell-based, ATP luminescence, single concentration; cytotoxicity, % at 5 µM; AID 651994, 2013; 32% of 2,500 active; shares compounds with Gli-Sufu antag;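 active means mean cytotoxicity at 5 µM above about 25%, limit read from the data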;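 further: cells exposed to compound overnight for roughly 16 to 18 hours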
Wnt3a cs: Wnt3a reporter signal inhibition, confirmation, counter-screen for Gli-SUFU antagonist project, Wnt-LIGHT cells, luminescence, single concentration. inhibition, % at 6.25 µM. 20% of 2,500 active. Wnt3a-driven luciferase reporter. AID 651995, 2013. shares compounds with Gli-Sufu antag;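 active means mean inhibition above about 25%, limit read from the data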
MPTP counter: fluorescence retest of MPTP screen hits in isolated mitochondria, single concentration; shares compounds with MPTP block; membrane potential, Rhodamine 123 fluorescence; inhibition, % at 10 µM; 78% of 5,000 active; AID 624504, 2012; in the data active means inhibition above about 22%
Hits are given with their value; i = inactive; ? = inconclusive; nt = not tested or not shown; + = active, no number. Rows were chosen to be rich in hits. Some 6.6% of all compounds tested hit in one or more screens of this group.

SMILES	Gli-Sufu antag	Mdm2 MdmX PPI	GRIN3A LBD mod	Beta cell apopt	CSC inhib	MPTP block	Mdm2 MdmX conf	Full FLuc ctr	Gli antag conf	Gli cytotox	Wnt3a cs	MPTP counter
CCOc1ccc(Nc2c3ccccc3nc3ccccc23)cc1	i	71	i	79	i	96	45	59	nt	nt	nt	85
COc1cccc(/C=N/NC(=O)c2ccc(=O)n(C)c2)c1O	i	i	i	i	nt	i	nt	nt	nt	nt	nt	nt
CCN(CC)S(=O)(=O)c1cccc(NC(=O)Nc2cccc(C(F)(F)F)c2)c1	i	68	31	112	103	87	93	52	nt	nt	nt	69
CC[C@]12c3[nH]c4cc(CCC(=O)N(C)C)ccc4c3CCN1C(=O)[C@@H](CC(=O)NC/C=C(\C)CCC=C(C)C)C[C@@H]2C(=O)N1CCN(C(=O)c2ccco2)CC1	79	93	i	nt	nt	i	59	59	77	30	31	nt
COc1ccc(/C=C/c2c(-c3cccc(C)c3)oc3ccc(N4CCOCC4)cc23)cc1	i	i	i	i	i	i	nt	nt	nt	nt	nt	nt
O=C(NCc1ccccc1)[C@@H]1CCCN1C(=O)[C@@H]1CCCN1C(=O)c1cccs1	nt	nt	nt	nt	nt	i	nt	nt	nt	nt	nt	nt
COc1ccc(-c2csc(NC(=O)c3ccccc3NS(=O)(=O)c3ccc(C)cc3)n2)cc1	i	83	29	i	i	104	65	54	nt	nt	nt	i
O=C1OCCN1C(=O)[C@H]1[C@H](c2ccc([N+](=O)[O-])cc2)C(c2ccccc2)=NN1c1ccccc1	i	i	i	nt	nt	i	nt	nt	nt	nt	nt	nt
Cc1ccc(-c2nc3ccccc3n2C(C)C(=O)NC(C)(C)C)cc1 (centres undefined)	nt	nt	nt	nt	nt	i	nt	nt	nt	nt	nt	nt
CCN(c1ccccc1)S(=O)(=O)c1ccc(C(=O)NC2CCN(Cc3ccccc3)CC2)cc1	i	54	i	84	i	66	55	57	nt	nt	nt	64
CC(C)(C)c1ccc(C(O)CCCN2CCC(C(O)(c3ccccc3)c3ccccc3)CC2)cc1 (centres undefined)	i	99	i	?	i	92	88	42	nt	nt	nt	i
CCOC1=C2CN(S(=O)(=O)c3ccc(C)cc3)C(c3cccc(Cl)c3)CC2NC(c2ccccc2)C1 (centres undefined)	nt	nt	nt	nt	nt	i	nt	nt	nt	nt	nt	nt
Cc1ccc(NS(=O)(=O)c2ccc(Cl)c(C(=O)Nc3ccccc3-c3nc4ccccc4[nH]3)c2)cc1C	i	61	34	i	+	88	77	51	nt	nt	nt	58
Cn1ncc(SCc2ccccc2)c(Cl)c1=O	i	52	i	i	i	58	i	nt	nt	nt	nt	22
Cc1cc(C)c2nc(N(CCCN(C)C)C(=O)c3ccc4c(c3)OCCO4)sc2c1	71	66	i	nt	i	89	53	76	i	i	i	i
O=C(Cc1csc(Nc2nc(=S)[nH]c3ccccc23)n1)NCCCN1CCN(c2ccccc2F)CC1	86	98	i	i	i	i	i	nt	i	i	i	nt
